Results: article PMC7862700, “An all-to-all approach to the identification of sequence-specific readers for epigenetic DNA modifications on cytosine”

Legend:
Test in all cases: DAPPL (digital affinity profiling via proximity ligation, sequencing); 10 mM Tris-HCl pH 7.5, 50 mM NaCl, 1 mM DTT, 4% glycerol, room temperature, 30 min; GST-TFs on glutathione beads, 16-mer random dsDNA library, 0.1% formaldehyde crosslink after washing; high values mean tight binding
Conditions in all cases: protein: recombinant; tags: N-terminal GST; dsDNA, one strand shown
ERF = target: T1, ERF (Homo sapiens, UniProt P50548 1-548)
T1 sequence: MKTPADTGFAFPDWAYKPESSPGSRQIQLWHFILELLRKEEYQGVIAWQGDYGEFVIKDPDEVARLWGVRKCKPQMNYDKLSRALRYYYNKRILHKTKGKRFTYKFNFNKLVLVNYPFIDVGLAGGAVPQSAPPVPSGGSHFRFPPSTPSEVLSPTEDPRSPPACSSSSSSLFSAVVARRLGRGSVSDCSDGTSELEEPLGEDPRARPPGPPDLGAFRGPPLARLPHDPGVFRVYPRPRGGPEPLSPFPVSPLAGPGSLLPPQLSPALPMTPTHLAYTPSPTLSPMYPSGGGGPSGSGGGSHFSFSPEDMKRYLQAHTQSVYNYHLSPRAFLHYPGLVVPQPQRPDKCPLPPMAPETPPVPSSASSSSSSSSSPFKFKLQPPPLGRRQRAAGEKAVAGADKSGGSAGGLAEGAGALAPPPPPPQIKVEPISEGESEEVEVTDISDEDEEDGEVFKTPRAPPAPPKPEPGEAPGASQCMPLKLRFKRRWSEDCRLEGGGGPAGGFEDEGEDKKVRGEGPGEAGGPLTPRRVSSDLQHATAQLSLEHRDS
Procedure, shortened: (§1)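 Binding signal is given per hexamer as its read frequency for a factor divided by its frequency in the tag-only sample. GST-fused human transcription factors were expressed in yeast, captured on glutathione beads, barcoded with DNA and pooled with that sample, then incubated with 200 nmole of a 16-mer random double-stranded DNA library in Tris/NaCl/DTT/glycerol buffer for 30 min at room temperature. The pools were then washed, crosslinked, proximity-ligated, amplified by PCR and sequenced on an Illumina NextSeq500.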

ETV3L = target: T2, ETV3L (Homo sapiens, UniProt Q6ZN32 1-361)
T2 sequence: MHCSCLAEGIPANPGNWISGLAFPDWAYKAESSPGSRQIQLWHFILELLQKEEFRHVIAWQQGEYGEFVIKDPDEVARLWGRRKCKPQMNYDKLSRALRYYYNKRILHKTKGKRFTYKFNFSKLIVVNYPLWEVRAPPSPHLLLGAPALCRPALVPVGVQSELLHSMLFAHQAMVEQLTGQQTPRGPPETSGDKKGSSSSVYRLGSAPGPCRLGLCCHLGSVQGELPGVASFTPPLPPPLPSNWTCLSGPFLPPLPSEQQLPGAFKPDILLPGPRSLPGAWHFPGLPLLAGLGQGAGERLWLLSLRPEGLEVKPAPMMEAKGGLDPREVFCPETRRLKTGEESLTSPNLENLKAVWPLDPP
Procedure, shortened: as §1

ETS2 = target: T3, ETS2 (Homo sapiens, UniProt P15036 1-469)
T3 sequence: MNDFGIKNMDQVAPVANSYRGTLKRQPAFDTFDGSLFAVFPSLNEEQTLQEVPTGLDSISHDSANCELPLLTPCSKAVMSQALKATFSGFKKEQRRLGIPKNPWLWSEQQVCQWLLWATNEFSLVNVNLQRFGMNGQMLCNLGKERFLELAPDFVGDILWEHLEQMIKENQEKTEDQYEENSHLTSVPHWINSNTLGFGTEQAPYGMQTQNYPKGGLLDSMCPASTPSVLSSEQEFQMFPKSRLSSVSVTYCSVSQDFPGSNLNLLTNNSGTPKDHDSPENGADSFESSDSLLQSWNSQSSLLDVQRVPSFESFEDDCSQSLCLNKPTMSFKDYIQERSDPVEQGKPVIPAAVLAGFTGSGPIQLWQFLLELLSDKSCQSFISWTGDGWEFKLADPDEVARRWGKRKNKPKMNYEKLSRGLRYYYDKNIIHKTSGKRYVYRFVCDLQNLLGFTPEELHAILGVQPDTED
Procedure, shortened: as §1

SPDEF = target: T4, SPDEF (Homo sapiens, UniProt O95238 1-335)
T4 sequence: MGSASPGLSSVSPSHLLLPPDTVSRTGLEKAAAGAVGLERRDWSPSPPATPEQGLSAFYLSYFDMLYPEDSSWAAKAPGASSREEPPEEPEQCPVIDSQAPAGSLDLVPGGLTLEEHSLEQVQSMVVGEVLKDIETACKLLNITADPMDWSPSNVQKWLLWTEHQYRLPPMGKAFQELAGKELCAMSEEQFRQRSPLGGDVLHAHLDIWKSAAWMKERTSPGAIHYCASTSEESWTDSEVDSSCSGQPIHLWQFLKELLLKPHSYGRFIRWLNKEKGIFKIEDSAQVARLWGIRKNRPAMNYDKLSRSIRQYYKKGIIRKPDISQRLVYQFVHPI
Procedure, shortened: as §1

ETV7 = target: T5, ETV7 (Homo sapiens, UniProt Q9Y603 1-341)
T5 sequence: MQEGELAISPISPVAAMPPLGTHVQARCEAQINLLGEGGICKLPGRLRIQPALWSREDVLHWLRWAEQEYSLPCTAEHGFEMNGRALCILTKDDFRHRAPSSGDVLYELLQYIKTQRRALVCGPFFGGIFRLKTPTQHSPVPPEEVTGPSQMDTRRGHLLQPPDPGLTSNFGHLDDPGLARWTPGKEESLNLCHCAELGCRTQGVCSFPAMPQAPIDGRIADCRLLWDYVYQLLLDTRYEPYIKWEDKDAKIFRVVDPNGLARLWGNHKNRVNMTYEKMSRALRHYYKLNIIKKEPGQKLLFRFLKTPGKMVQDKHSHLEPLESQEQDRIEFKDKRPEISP
Procedure, shortened: as §1

ELF5 = target: T6, ELF5 (Homo sapiens, UniProt Q9UKW6-2 1-255)
T6 sequence: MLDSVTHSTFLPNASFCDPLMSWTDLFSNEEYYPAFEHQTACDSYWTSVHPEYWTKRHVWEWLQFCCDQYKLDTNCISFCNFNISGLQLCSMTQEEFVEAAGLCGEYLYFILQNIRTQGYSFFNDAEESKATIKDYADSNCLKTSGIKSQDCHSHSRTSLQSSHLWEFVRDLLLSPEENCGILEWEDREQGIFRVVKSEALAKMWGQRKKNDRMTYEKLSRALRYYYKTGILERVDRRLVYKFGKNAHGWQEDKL
Procedure, shortened: as §1

ETV3 = target: T7, ETV3 (Homo sapiens, UniProt P41162-2 1-143)
T7 sequence: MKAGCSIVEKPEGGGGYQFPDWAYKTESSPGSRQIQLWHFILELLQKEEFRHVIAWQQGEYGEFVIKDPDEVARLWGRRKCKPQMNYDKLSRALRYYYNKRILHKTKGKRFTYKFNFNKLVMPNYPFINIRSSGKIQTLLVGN
Procedure, shortened: as §1

ETV6 = ETV6 (Homo sapiens, UniProt P41212 1-452)
ETV6, sequence (P41212 whole entry): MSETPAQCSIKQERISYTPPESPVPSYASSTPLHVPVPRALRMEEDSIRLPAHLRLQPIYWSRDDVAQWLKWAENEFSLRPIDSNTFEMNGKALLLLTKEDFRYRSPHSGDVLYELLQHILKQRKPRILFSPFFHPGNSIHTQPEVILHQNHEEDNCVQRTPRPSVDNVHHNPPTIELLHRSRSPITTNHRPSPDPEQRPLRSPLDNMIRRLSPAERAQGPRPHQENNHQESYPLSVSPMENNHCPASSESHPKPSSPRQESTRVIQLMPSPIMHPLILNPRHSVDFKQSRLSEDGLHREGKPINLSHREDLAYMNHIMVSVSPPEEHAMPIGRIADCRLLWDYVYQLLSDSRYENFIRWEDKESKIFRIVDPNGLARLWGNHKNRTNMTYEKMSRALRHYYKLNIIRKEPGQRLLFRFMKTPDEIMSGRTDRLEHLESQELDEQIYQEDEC
Procedure, shortened: as §1

Row | Sequence | binding signal (ERF) | binding signal (ETV3L) | binding signal (ETS2) | binding signal (SPDEF) | binding signal (ETV7) | binding signal (ELF5) | binding signal (ETV3) | binding signal (ETV6)
1 | CTCGCC | 1.4 fold enrichment (6-mer frequency, TF over GST control) | 1.2 fold enrichment (6-mer frequency, TF over GST control) | 1.25 fold enrichment (6-mer frequency, TF over GST control) | 1.07 fold enrichment (6-mer frequency, TF over GST control) | 1.16 fold enrichment (6-mer frequency, TF over GST control) | 1.26 fold enrichment (6-mer frequency, TF over GST control) | 1.2 fold enrichment (6-mer frequency, TF over GST control) | 1.29 fold enrichment (6-mer frequency, TF over GST control)
2 | CGCCCC | 1.28 fold enrichment (6-mer frequency, TF over GST control) | 1.31 fold enrichment (6-mer frequency, TF over GST control) | 1.05 fold enrichment (6-mer frequency, TF over GST control) | 1.18 fold enrichment (6-mer frequency, TF over GST control) | 1.2 fold enrichment (6-mer frequency, TF over GST control) | 1.1 fold enrichment (6-mer frequency, TF over GST control) | 1.16 fold enrichment (6-mer frequency, TF over GST control) | 1.19 fold enrichment (6-mer frequency, TF over GST control)
3 | AACACC | 1.15 fold enrichment (6-mer frequency, TF over GST control) | 1.15 fold enrichment (6-mer frequency, TF over GST control) | 1.13 fold enrichment (6-mer frequency, TF over GST control) | 1.15 fold enrichment (6-mer frequency, TF over GST control) | 1.13 fold enrichment (6-mer frequency, TF over GST control) | 1.09 fold enrichment (6-mer frequency, TF over GST control) | 1.13 fold enrichment (6-mer frequency, TF over GST control) | 1.06 fold enrichment (6-mer frequency, TF over GST control)
4 | GTCCTC | 1.19 fold enrichment (6-mer frequency, TF over GST control) | 1.22 fold enrichment (6-mer frequency, TF over GST control) | 1.14 fold enrichment (6-mer frequency, TF over GST control) | 1.19 fold enrichment (6-mer frequency, TF over GST control) | 1.39 fold enrichment (6-mer frequency, TF over GST control) | 1.32 fold enrichment (6-mer frequency, TF over GST control) | 1.2 fold enrichment (6-mer frequency, TF over GST control) | 1.06 fold enrichment (6-mer frequency, TF over GST control)
5 | GCACAT | 1.2 fold enrichment (6-mer frequency, TF over GST control) | 1.19 fold enrichment (6-mer frequency, TF over GST control) | 1.12 fold enrichment (6-mer frequency, TF over GST control) | 1.28 fold enrichment (6-mer frequency, TF over GST control) | 1.07 fold enrichment (6-mer frequency, TF over GST control) | 1.1 fold enrichment (6-mer frequency, TF over GST control) | 1.15 fold enrichment (6-mer frequency, TF over GST control) | 1.14 fold enrichment (6-mer frequency, TF over GST control)
6 | ATAATT | 1.33 fold enrichment (6-mer frequency, TF over GST control) | 1.4 fold enrichment (6-mer frequency, TF over GST control) | 1.31 fold enrichment (6-mer frequency, TF over GST control) | 1.23 fold enrichment (6-mer frequency, TF over GST control) | 1.31 fold enrichment (6-mer frequency, TF over GST control) | 1.31 fold enrichment (6-mer frequency, TF over GST control) | 1.32 fold enrichment (6-mer frequency, TF over GST control) | 1.45 fold enrichment (6-mer frequency, TF over GST control)
7 | ACGCTG | 1.21 fold enrichment (6-mer frequency, TF over GST control) | 1.15 fold enrichment (6-mer frequency, TF over GST control) | 1.06 fold enrichment (6-mer frequency, TF over GST control) | 1.24 fold enrichment (6-mer frequency, TF over GST control) | 1.16 fold enrichment (6-mer frequency, TF over GST control) | 1.09 fold enrichment (6-mer frequency, TF over GST control) | 1.26 fold enrichment (6-mer frequency, TF over GST control) | 1.09 fold enrichment (6-mer frequency, TF over GST control)
